Data as given in PubChem BioAssay AID686979 (National Center for Advancing Translational Sciences (NCATS), 2013).
Hit rate of the full screen: of about 420,000 compounds, about 50,000 (12%) were called active. Roughly 26% stayed inconclusive and do not appear here. What follows is part of a selection rich in actives, with near analogues and random picks from the rest. Unmarked numbers belong to inactive results. Calls come from the whole dose curve; as a rule, active = well fitted inhibition curve with a large enough effect; inconclusive = small, poorly fitted or top-dose-only effect; inactive = flat fitted curve, though single readings scatter.

Test: qHTS for Inhibitors of human tyrosyl-DNA phosphodiesterase 1 (TDP1): qHTS in cells in presence of CPT; note: nearly all actives have a fitted effect of over 55% in size
Settings: chicken DT40 Tdp1-/-;hTDP1 cells + 20 nM CPT, ATP luminescence, 48 h; series mostly up to 46.2 µM; activity change, negative = growth inhibition: at the top concentration
In short: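 Chicken DT40 Tdp1-/- cells stably complemented with human TDP1 were seeded at 400 cells/well in medium containing 20 nM camptothecin, exposed to pin-transferred compounds, and grown at 37 °C for at least 48 hr. Viability was read as ATP luminescence.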
% is set by controls: 0 for no effect and ±100 for the full control effect; potency is the fitted concentration of half-maximal effect.

| SMILES | activity change, negative = growth inhibition | Potency |
| --- | --- | --- |
| Cc1cccc(C(=O)Nc2ccccc2-c2nnn(CC(=O)Nc3ccc4c(c3)OCCO4)n2)c1 | -23.9% | – |
| Cc1ccc(/C=N/NC(=O)c2sccc2OCc2ccc(F)cc2)cc1 | – | 16.4 µM (active) |
| N#CCc1ccc(NC(=O)c2ccccc2C(=O)Nc2ccc(CC#N)cc2)cc1 | -10.6% | – |
| CCCCNC(=O)N1CCCC(N(C)CCc2ccc(OC)c(OC)c2)C1 (stereo unspecified) | -8.93% | – |
| CC1(C(=O)NS(=O)(=O)c2cccc(OC(F)F)c2)CCN1C(=O)C1CC1 (stereo unspecified) | 2.49% | – |
| Cc1nn(CCCC(=O)NCc2ccccc2Cl)c(=O)c2nccn12 | 0.154% | – |
| CNc1cnc(-c2cc(OC)c(OC)c(OC)c2)cn1 | 8.84% | – |
| CC1(C(=O)NS(=O)(=O)c2ccc(Cl)cc2)CCN1C(=O)CC1CCCC1 (stereo unspecified) | -21.5% | – |
| CCn1nnnc1SCC(=O)Nc1ccc(N(C)C)cc1 | -12.1% | – |
| O=S(=O)(c1ccc(Br)cc1)n1ccc2ccccc21 | – | 13 µM (active) |
| COCCN1C(=O)c2oc3c(C)cc(C)cc3c(=O)c2C1c1cccc(O)c1 (stereo unspecified) | -26.3% | – |
| NNc1cccc(C=Cc2ccccc2)cc1=O | – | 2.06 µM (active) |
| C=CCC[C@H](Cc1ccc(F)cc1)C(=O)OC[C@@H](Cc1c[nH]c2ccccc12)NC(=O)[C@H](CC=C)CC(=O)N[C@H](CO)Cc1ccccc1 | – | 5.8 µM (active) |
| COc1cccc(CNC(=O)c2ccc3c(c2)sc2nc(-c4cccc(OC)c4)cn23)c1 | – | 6.51 µM (active) |
| COCCn1nnnc1C(c1cc2ccc(OC)cc2[nH]c1=O)N1CCc2ccccc2C1 (stereo unspecified) | -27.8% | – |
| Cc1c(NS(=O)(=O)c2ccc(Cl)cc2)c(=O)n(-c2ccccc2)n1C | -2.45% | – |
| O=C(c1cc2ccccc2o1)N1CCN(S(=O)(=O)c2ccc(Cl)s2)CC1 | – | 18.4 µM (active) |
| COc1ccc(C2CC(c3cccs3)=NN2C(=O)CCC(=O)O)cc1OC (stereo unspecified) | 6% | – |
| C[N+](C)(C)CCNC(=O)c1c[nH]c2ccccc12 | 2.23% | – |
| O=C(c1ccc(Cl)nc1)N1CCN(S(=O)(=O)c2ccc3c(c2)OCCO3)CC1 | -29.3% | – |
| CC1CCc2sc(C(=O)N/N=C/C3CCCCC3)cc2C1 (stereo unspecified) | 8.96% | – |
| CCN(C(=O)COC(=O)c1sccc1C)c1c(N)n(Cc2ccccc2)c(=O)[nH]c1=O | -1.38% | – |

| SMILES | activity change, negative = growth inhibition | Potency |
| --- | --- | --- |
| Cc1cc(C)c(C#N)c(Nc2cccc(Br)c2)n1 | -4.23% | – |
| CCc1nc2nc(C)c(NS(=O)(=O)c3ccc4c(c3)CCCC4)c(=O)n2[nH]1 | -0.594% | – |
| CCN(CC(=O)NCc1ccco1)S(=O)(=O)c1ccc(F)cc1 | -0.0669% | – |
| Cc1ccc(S(=O)(=O)NCC(=O)OCC(=O)N2CCc3ccccc32)cc1 | -5.65% | – |
| CC1CN(Cc2ccccc2)C(=S)NC1=O (stereo unspecified) | 7.52% | – |
| Cc1ccc(N2C(=O)CC(NCc3ccc4c(c3)OCO4)C2=O)cc1Cl (stereo unspecified) | 2.01% | – |
| CC(C)CNC(=O)CC(c1ccccc1)c1c(O)ccc2ccccc12 (stereo unspecified) | -19% | – |
| CCOc1ccccc1NC(=O)CN1CCN(S(=O)(=O)c2ccc(Br)cc2)CC1 | -28.6% | – |
| COc1ccc(S(=O)(=O)N2CCN(c3ccc(F)cc3)CC2)cc1-c1noc(C)n1 | 7.73% | – |
| O=c1c2ccccc2nc(CSc2nnnn2-c2ccccc2)n1-c1ccccc1 | -15.2% | – |
| Cc1ccc(C(CNC(=O)Nc2cccc(C)c2)N2CCN(C)CC2)cc1 (stereo unspecified) | -3.68% | – |
| CN(C)S(=O)(=O)c1cccc(NC(=O)COC(=O)C2(c3ccccc3F)CCCC2)c1 | – | 18.4 µM (active) |
| O=C(NNC(=S)NC1CCCCC1)c1ccccc1Cl | -16.4% | – |
| COc1ccc(CNC(=O)C2CCN(C(=O)c3ccco3)CC2)cc1 | -4.73% | – |
| COc1ccccc1N(C)S(=O)(=O)c1ccc(C(=O)NC2CCCCCC2)cc1 | – | 23.1 µM (active) |
| O=C(C1=C(O)C(=O)N(Cc2ccccc2)C1c1ccco1)c1ccco1 (stereo unspecified) | -1.15% | – |
| Cc1cc(C)c(C2C3=C(Nc4c2c(C)nn4-c2ccccn2)c2ccccc2C3=O)c(C)c1 (stereo unspecified) | – | 13 µM (active) |
| O=C(c1ccc(S(=O)(=O)N2CCOCC2)cc1)N1CCN(c2ccccc2)CC1 | -0.43% | – |
| Cc1ccccc1NC(=O)CSC1=NCCN1 | -29.2% | – |
| CCCCn1c(N)c(N(CC(C)C)C(=O)c2cccc(S(=O)(=O)N3CCN(C(C)=O)CC3)c2)c(=O)[nH]c1=O | 4.86% | – |
| Cc1ccc(-c2nc3c(cnn3-c3ccccc3)c(=O)o2)cc1 | -22.2% | – |
| O=C(CCn1c(=S)[nH]c2ccccc2c1=O)NCCCN1CCCC1=O | 4.25% | – |

| SMILES | activity change, negative = growth inhibition | Potency |
| --- | --- | --- |
| COc1ccccc1C(=O)COC(=O)CNS(=O)(=O)c1ccc(NC(C)=O)cc1 | -12.6% | – |
| Cc1ccc(NC(=O)CSc2nc3c(c(=O)[nH]2)CN(Cc2ccc4c(c2)OCO4)CC3)cc1C | -21.7% | – |
| CC(C(=O)Nc1ccc(F)c(F)c1F)N1CCCCCC1 (stereo unspecified) | -23.8% | – |
| CCOC(=O)Cc1csc(NC(=O)CSc2nc(C)cc(=O)[nH]2)n1 | – | 23.1 µM (active) |
| Cc1cccc(OCC(=O)Nc2ccccc2F)c1 | -10.9% | – |
| COc1ccccc1-n1nnnc1SCC(=O)NC(=O)Cc1ccccc1 | -8.14% | – |
| CCCc1cc(=O)n2[nH]c(NCc3ccc(CC)cc3)nc2n1 | -1.57% | – |
| CCOC(=O)c1ccc(NC(=O)Cn2c(=O)cc(C)c3c(C)nn(-c4cccc(F)c4)c32)cc1 | -0.48% | – |
| O=C(NCCCNc1ccc([N+](=O)[O-])cc1Cl)c1ccccc1F | – | inactive |
| Cc1cccc(NS(=O)(=O)c2cc(Cl)ccc2Cl)n1 | 16.8% | – |
| COc1cc(C(=O)NC(=S)NCc2ccco2)cc(OC)c1OC | – | 18.4 µM (active) |
| O=C(NCc1ccc2c(c1)OCO2)c1c(-c2ccsc2)sc2ccccc12 | – | 14.6 µM (active) |
| CCOC(=O)c1ccc(NC(=O)c2csc3c2CCCCC3)cc1 | – | 25.9 µM (active) |
| COc1ccc([N+](=O)[O-])cc1NC(=O)COC(=O)/C=C/c1ccco1 | -12% | – |
| O=C(OCC(=O)N1CCc2ccccc21)C1CCCN1S(=O)(=O)c1ccc(Cl)cc1 (stereo unspecified) | -18.7% | – |
| COc1ccccc1CNC(=O)c1cc(-c2cc(F)ccc2OC)n[nH]1 | -10.3% | – |
| O=C(C1CCC1)N1CCN(S(=O)(=O)c2ccc([N+](=O)[O-])cc2)CC1 | -20.9% | – |
| Cc1ccccc1NC(=O)Cc1nc(COC(=O)c2ccc(C(F)(F)F)cc2)cs1 | -13% | – |
| COc1ccc(C2=NN(C(C)=O)C(c3ccccc3)C2)cc1 (stereo unspecified) | -23.8% | – |
| O=C(Nc1nnc(SCc2c(Cl)cccc2Cl)s1)c1cccc([N+](=O)[O-])c1 | -2.24% | – |
| COc1ccc(CCNC(=O)COC(=O)Cc2cc(OC)c(OC)c(OC)c2)cc1 | -2.97% | – |
| O=C(Nc1ccccc1-c1nnn(CC(=O)N2CCN(c3ccccc3)CC2)n1)c1cccs1 | – | 14.6 µM (active) |
